Tg IFNy HTS: T. gondii growth inhibition under IFN-gamma; Toxoplasma gondii growth in IFN-gamma-treated host cells; hits give low values; activity change, negative = inhibition, % (concentration not given with the values); 69,000 compounds, 3.8% hits; AID 1259416; in the data active = activity change below about -70%, passing the limit was not always enough;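 note: host cells are HeLa cells infected with Toxoplasma gondii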
* marks the source's active call; other numbers are inactive results; i = inactive; ! = not active in a repeat. The sample as a whole holds a higher share of hits than the screen did.

SMILES | Tg IFNy HTS
FC(F)(F)Oc1ccc(Nc2n[nH]c(=S)s2)cc1 | -92.1*
COc1ccc(OC)c2[nH]c(=O)c(CNc3cc(-n4cccc4)ccc3C)cc12 | 394.9
CCOc1cccc(C2c3[nH]c4ccccc4c3CCN2C(=O)c2cccc(N(C)C)c2)c1 (stereo not drawn) | 407.7
O=C(Nc1ccc(CN2CCOCC2)cc1)c1cc2ccccc2o1 | i
Cc1nc2ccc(C(=O)O)cc2nc1C | 6.1
CC(C)N1CCc2ncn(C(C)C)c2C1C(=O)C1CCN(C)C1 (stereo not drawn) | 1.5
Oc1ccc(Cl)c2cccnc12 | 12.2
Cc1c2oc3c(C)ccc(C(=O)N[C@@H]4C(=O)N[C@H](C(C)C)C(=O)N5CCC[C@H]5C(=O)N(C)CC(=O)N(C)[C@@H](C(C)C)C(=O)O[C@@H]4C)c3nc-2c(C(=O)N[C@@H]2C(=O)N[C@H](C(C)C)C(=O)N3CCC[C@H]3C(=O)N(C)CC(=O)N(C)[C@@H](C(C)C)C(=O)O[C@@H]2C)c(N)c1=O | -81.8*
CC(C)COC(=O)c1nc(Cl)c(Cl)c(N)c1Cl | -95.8*
Cc1cc(CC(C)NC(=O)c2cccc3c2NCCC3)n[nH]1 (stereo not drawn) | -4.8
Cc1ccc(-c2coc(-c3ccc(NS(=O)(=O)c4ccc(C(C)(C)C)cc4)cc3)n2)c(C)c1 | -37.7
COc1cccc(CNC(=O)c2c(O)c3ccccc3[nH]c2=O)c1 | 87.9
CCNC(=O)c1ccc(N2CCN(Cc3ccc4c(c3)OCCO4)CC2)nc1 | -2.8
COc1ccc(CN2CC3(CN(C(=O)Cc4ccccc4)C3)c3c([nH]c4cc(OC)ccc34)[C@@H]2CO)cc1 | -64.8
O=C(O)CCNC1C=CS(=O)(=O)C1 (stereo not drawn) | -6.3
CCc1ccc(CNC(=O)c2nc(Nc3ccc(C)cc3)c3ccccc3n2)cc1 | -54.6
c1ccc(-c2nn3c(c2-c2ccnc4cc(OCCN5CCOCC5)ccc24)CCC3)nc1 | -77.8*
CC(C)(C)CC(=O)N1CCCC2(CC(C(=O)Nc3ccccc3)=NO2)C1 (stereo not drawn) | -10.0
COc1ccc(-c2cc(C(=O)Nc3ncc(-c4ccc(F)cc4)n3C)on2)cc1 | -2.5
O=C(c1n[nH]c2c1CCCC2)N1CCC(c2[nH]ncc2-c2ccccc2)CC1 | -48.9
CCOc1ccccc1-c1nc(Cc2noc(-c3cccnc3)n2)c(C)o1 | -78.7*
C[C@H]1CN([C@@H](C)CO)C(=O)c2cc(C#CC3(O)CCCC3)cnc2O[C@@H]1CN(C)S(=O)(=O)c1cccc(F)c1 | -112.0*
FC(F)(F)c1cc(NC(=S)Sc2ccc(Cl)cc2)cc(C(F)(F)F)c1 | -22.2
Cc1ccc(NC(=O)Cn2c(=O)cc(C(=O)N3CCCC3)c3ccccc32)c(Cl)c1 | 0.8
Cc1nc2ncccn2c1C(=O)NCc1cnn(-c2cccc(F)c2)c1 | -0.6
SMILES | Tg IFNy HTS
Cc1ccc(CN(C(=O)c2cnc3cccc(C)n3c2=O)C2CC2)s1 | -25.6
COc1ccccc1-c1cc(C(=O)N2CCC(O)(c3ccccc3)C2)[nH]n1 (stereo not drawn) | -7.1
CCc1oc2c(-n3cnnc3)cccc2c1C | -10.0
COc1ccc2c3c([nH]c2c1)[C@@H](CO)N(CC1CC1)CC31CN(C(=O)c2ccc(F)cc2)C1 | -21.3
COc1ccc(-c2cn(CC[C@@H]3CC[C@@H](NC(=O)c4cnccn4)[C@H](CO)O3)nn2)cc1 | -13.8
CCOC(=O)c1[nH]ncc1CN1CCCN(c2cccc(OC)c2)CC1 | 51.3
Cc1cccc(CN2C[C@H]3[C@H](C(=O)N(C)C)CCS(=O)(=O)[C@H]3C2)c1 | -46.7
c1ccc2c(c1)CCCc1cc(NCCN3CCOCC3)nnc1-2 | 16.6
Cc1cc(F)ccc1NC(=O)c1c(O)c2ccccc2n(-c2ccccc2)c1=O | 16.4
Cc1nn(C)c(C)c1CN(C(=O)c1cc2ccccc2oc1=O)C1CC1 | 4.8
CN(C)C1COC2(CCN(C(=O)Cc3ccccn3)CC2)C1 (stereo not drawn) | -41.6
COCCN(Cc1ccc2c(c1)CCCN2C)S(=O)(=O)c1ccc2[nH]c(=O)ccc2c1 | 7.8
FC(F)(F)c1cc(N/N=C2/CCSc3sccc32)cc(C(F)(F)F)c1 | -103.2*
COc1ccccc1NC(=O)N1CC(=O)N2[C@H](CO)[C@H](c3ccc(C#CC(C)C)cc3)[C@@H]2C1 | -23.5
CCN1C(=O)CCc2cc(NS(=O)(=O)c3c(C)cccc3Cl)ccc21 | -48.1
Cc1nccnc1-c1ccnn1C(=O)Nc1cc(Cl)cc(Cl)c1 | -81.7*
N#Cc1c(NC(=S)NC(=O)c2ccc(Br)cc2)sc2c1CCCCC2 | 207.9
CCOc1ccc(-n2cnnc2)cc1-n1cccc1 | -74.4*
O=C(O)c1ccc(-n2ccnc2)c(C#Cc2ccccc2)c1 | 12.3
Cc1ccc(OCCN(C)C)c(NC(=O)c2noc3c2CC(C(C)(C)C)CC3)c1 (stereo not drawn) | -73.7*
CC1(C)CCC(C)(C)NC(SCc2cccc(C(F)(F)F)c2)=N1 | -52.1
COCCc1ccc(OCC(O)CNC(C)C)cc1 (stereo not drawn) | 20.3
CCS(=O)(=O)N1CCC2(CC1)CC(OCC1CCOCC1)CO2 (stereo not drawn) | 9.6
COc1cc(NC(=O)N2CCC3(CC2)Nc2cc(F)ccc2-n2cccc23)cc(OC)c1OC | 495.1
O=C(NC1CCCC1)c1nc(Nc2ccc(F)cc2)c2ccccc2n1 | -62.3
SMILES | Tg IFNy HTS
C=CCn1cc(CN2CCN(C)C3(CCN(C(=O)C(C)(C)C)CC3)C2)cn1 | -4.3
COc1ccc(CN(C(=O)Cc2ccc3nc(N)sc3c2)C2CCN(C)CC2)cc1 | -4.0
O=C(C[C@@H]1CC[C@H]2[C@@H](COC[C@@H](O)CN2S(=O)(=O)c2ccc(F)cc2)O1)NCCN1CCCCC1 | -11.3
Cc1ccc(C(=O)N2CCC(C3(C)NC(=O)N(Cc4ccsc4)C3=O)CC2)cc1C (stereo not drawn) | 3.6
CCc1nc(C)cc(-c2cccc3cccnc23)n1 | 0.8
CC(=O)Oc1cccc(C(=O)O)c1OC(C)=O | 16.7
CCC1(O)CCCN(Cc2nc(-c3cc(OC)c4c(c3)OCO4)oc2C)C1 (stereo not drawn) | -10.9
CCOc1ccc(NC(=O)N2CCc3nc(-c4cccc(OC)c4)sc3C2)cc1 | 16.7
Cc1ccc(CSC2=Nc3ccccc3C3=NC(CCC(=O)NCc4cccs4)C(=O)N23)cc1 (stereo not drawn) | -8.0
Cn1cc(SCC(=O)N2CCCC3(CC2)CNC(=O)O3)c2ccccc21 (stereo not drawn) | 111.4
N=C1SC(c2ccccc2)C(=O)N1c1nc2ccccc2s1 (stereo not drawn) | -82.1*
O=C1CCc2cc(NS(=O)(=O)c3ccc(C(F)(F)F)cc3)ccc2N1 | -37.3
Cc1cccc(NCc2c(C#N)c3ccccc3n2C)c1 | 229.7
CC(=O)O[C@H]1C(=O)[C@@]2(C)[C@H]([C@H](OC(=O)c3ccccc3)[C@]3(O)C[C@H](OC(=O)[C@H](O)[C@@H](NC(=O)c4ccccc4)c4ccccc4)C(C)=C1C3(C)C)[C@]1(OC(C)=O)CO[C@@H]1C[C@@H]2O | -82.4*!
COc1ncc(-c2ccc3nccc(-c4ccnnc4)c3c2)cc1NS(=O)(=O)c1ccc(F)cc1F | -77.6*
C/C=C/c1ccc([C@@H]2[C@@H](CO)N(C(C)=O)[C@H]2CNC(=O)c2ccccc2)cc1 | 28.9
COc1cc(C(=O)N(C)CCOc2ccccc2OC)c2ccccc2n1 | -93.2*
O[C@@H]1C[C@H]2CN(Cc3cc(Cl)ccc3C(F)(F)F)C[C@H]2C[C@@H]1O | 28.4
O=C(NCC1CCN(c2cc(-c3ccncc3)[nH]n2)CC1)c1cc2ccccc2[nH]1 | -78.5*
COc1ccc(S(=O)(=O)NCc2nc(-c3ccccc3)oc2C)cc1 | 19.6

Screening data deposited in PubChem by Broad Institute.
